Results taken from ChEMBL document CHEMBL1157539, “Thousands of chemical starting points for antimalarial lead identification” (Nature, 2010).

Columns and labels:
Format in all cases: functional
Plasmodium falciparum [1] = experiment: GSK_TCMDC: Inhibition of Plasmodium falciparum 3D7 in whole red blood cells, using parasite LDH activity as an index of growth. Test compounds present at 2uM
Plasmodium falciparum [2] = experiment: GSK_TCMDC: Inhibition of Plasmodium falciparum Dd2 in whole red blood cells, using parasite LDH activity as an index of growth. Test compounds present at 2uM
HepG2 = experiment: GSK_TCMDC: Percent inhibition of human HepG2 cell line. Test compounds present at 10uM.

**Q.** Which Inhibition (Plasmodium falciparum [1]) does the source give for `O=C(Nc1ccc(-c2cccc(-c3nc4cc(C(F)(F)F)ccc4[nH]3)c2)cc1)Nc1ccc(F)c(F)c1F` here?
**A.** Its Inhibition is 99%.

**Q.** And the Inhibition (Plasmodium falciparum [2])?
**A.** The Inhibition was 85%.

**Q.** And the Inhibition (HepG2)?
**A.** The Inhibition was 58%.

**Q.** `O=C(NCc1ccc(Cl)c(Cl)c1)c1cccc(C2CCCN(Cc3ccc4[nH]cnc4c3)C2)c1` (stereo not drawn) was tested. Which Inhibition (Plasmodium falciparum [1]) did it give?
**A.** Its Inhibition is 95%.

**Q.** What about the Inhibition (Plasmodium falciparum [2]) of the same molecule?
**A.** The Inhibition was 30%.

**Q.** And the Inhibition (HepG2)?
**A.** Its Inhibition is 3%.

**Q.** `COc1cc2nc(N3CCN(C(=O)c4cccc(I)c4)CC3)nc(N)c2cc1OC` was tested. Which Inhibition (Plasmodium falciparum [1]) did it give?
**A.** The Inhibition was 88%.

**Q.** What about the Inhibition (Plasmodium falciparum [2]) of the same molecule?
**A.** Its Inhibition is 26%.

**Q.** And the Inhibition (HepG2)?
**A.** The Inhibition was 11%.

**Q.** Which results are given for `O=C(O)C(F)(F)F.O=S(=O)(/C=C/c1ccccc1)N(Cc1ccc(-c2ccc(CNCCc3ccccc3)cc2)cc1)CC1CCCCN1` (stereo not drawn)?
**A.** Inhibition (Plasmodium falciparum [1]): 100%; Inhibition (Plasmodium falciparum [2]): 96%; Inhibition (HepG2): 99%

**Q.** For `O=C(Nc1ccc(N2CCN(c3ncccc3C(F)(F)F)CC2)nc1)c1cccs1`, which Inhibition (Plasmodium falciparum [1]) is on record?
**A.** Its Inhibition is 83%.

**Q.** What about the Inhibition (Plasmodium falciparum [2]) of the same molecule?
**A.** Its Inhibition is 40%.

**Q.** And the Inhibition (HepG2)?
**A.** The Inhibition was 7%.

**Q.** What does the source list for `CCSc1ccccc1COc1c(C)nc(N)nc1N.Cl`?
**A.** Inhibition (Plasmodium falciparum [1]): 93%; Inhibition (Plasmodium falciparum [2]): 4%; Inhibition (HepG2): 54%

**Q.** How did the Inhibition (Plasmodium falciparum [1]) turn out when `COc1cc(NC(=O)c2sc(-c3ccc(Cl)cc3)cc2NC(=O)N2CCCC2)ccc1OCCN1CCCC1` was run?
**A.** The Inhibition was 100%.

**Q.** And the Inhibition (Plasmodium falciparum [2])?
**A.** The Inhibition was 61%.

**Q.** What about the Inhibition (HepG2) of the same molecule?
**A.** The Inhibition was 22%.

**Q.** What does the source list for `CN(C)CCCNc1ccnc2cc(Cl)ccc12`?
**A.** Inhibition (Plasmodium falciparum [1]): 100%; Inhibition (Plasmodium falciparum [2]): 100%; Inhibition (HepG2): 10%

**Q.** For `CNC(=O)c1ccccc1Nc1cc(Nc2cc(OC)ccn2)ncc1Cl.O=CO`, which Inhibition (Plasmodium falciparum [1]) is on record?
**A.** Its Inhibition is 100%.

**Q.** And the Inhibition (Plasmodium falciparum [2])?
**A.** Its Inhibition is 100%.

**Q.** What about the Inhibition (HepG2) of the same molecule?
**A.** The Inhibition was 69%.

**Q.** How did the Inhibition (Plasmodium falciparum [1]) turn out when `N#CC(c1ccc(Cl)cc1)c1ccc2c(C(F)(F)F)cc(C(F)(F)F)nc2n1` (stereo not drawn) was run?
**A.** Its Inhibition is 97%.

**Q.** And the Inhibition (Plasmodium falciparum [2])?
**A.** Its Inhibition is 54%.

**Q.** And the Inhibition (HepG2)?
**A.** Its Inhibition is 68%.

**Q.** For `c1ccc(C2CCC(N3CCC(N4CCN(c5ccccc5)CC4)CC3)CC2)cc1` (stereo not drawn), which Inhibition (Plasmodium falciparum [1]) is on record?
**A.** Its Inhibition is 97%.

**Q.** And the Inhibition (Plasmodium falciparum [2])?
**A.** The Inhibition was 34%.

**Q.** What about the Inhibition (HepG2) of the same molecule?
**A.** Its Inhibition is 6%.

**Q.** How did the Inhibition (Plasmodium falciparum [1]) turn out when `C=C(C)CSc1nc2c(c(=O)n1CCc1ccccc1)C1(CCCC1)Cc1ccccc1-2` was run?
**A.** Its Inhibition is 100%.

**Q.** What about the Inhibition (Plasmodium falciparum [2]) of the same molecule?
**A.** Its Inhibition is 80%.

**Q.** And the Inhibition (HepG2)?
**A.** The Inhibition was 14%.

**Q.** For `CC(C)CCN(Cc1cncn1Cc1cccc(Cl)c1)C(=O)c1cncc(-c2ccccc2)c1`, which Inhibition (Plasmodium falciparum [1]) is on record?
**A.** The Inhibition was 99%.

**Q.** What about the Inhibition (Plasmodium falciparum [2]) of the same molecule?
**A.** Its Inhibition is 0%.

**Q.** What about the Inhibition (HepG2) of the same molecule?
**A.** Its Inhibition is 9%.

**Q.** Which results are given for `CO/C(=C\C=C\c1cc2cc(Cl)ccc2[nH]1)C(=O)NCCCN1CCN(c2cc(Cl)ccc2OC)CC1`?
**A.** Inhibition (Plasmodium falciparum [1]): 97%; Inhibition (Plasmodium falciparum [2]): 21%; Inhibition (HepG2): 41%

**Q.** Which results are given for `N=C(N)c1ccc(NCc2cccc(C(=O)O)c2)cc1.O=C(O)C(F)(F)F`?
**A.** Inhibition (Plasmodium falciparum [1]): 84%; Inhibition (Plasmodium falciparum [2]): 79%; Inhibition (HepG2): 7%

**Q.** Which Inhibition (Plasmodium falciparum [1]) does the source give for `COc1cc2nc(N3CCC(CNC(=O)c4ccc(-c5ccc(C(=O)N(C)C)cc5)cc4)CC3)nc(N)c2cc1OC` here?
**A.** Its Inhibition is 100%.

**Q.** What about the Inhibition (Plasmodium falciparum [2]) of the same molecule?
**A.** The Inhibition was 89%.

**Q.** And the Inhibition (HepG2)?
**A.** The Inhibition was 20%.

**Q.** `CCC(=O)c1cc(C(=O)NCCc2cccc(OC)c2)ccc1OC` was tested. Which Inhibition (Plasmodium falciparum [1]) did it give?
**A.** The Inhibition was 83%.

**Q.** What about the Inhibition (Plasmodium falciparum [2]) of the same molecule?
**A.** Its Inhibition is 12%.

**Q.** What about the Inhibition (HepG2) of the same molecule?
**A.** The Inhibition was 0%.

**Q.** For `CC1(C)N=C(N)N=C(N)N1OCc1ccc2ccccc2c1`, which Inhibition (Plasmodium falciparum [1]) is on record?
**A.** The Inhibition was 94%.

**Q.** What about the Inhibition (Plasmodium falciparum [2]) of the same molecule?
**A.** Its Inhibition is 97%.

**Q.** What about the Inhibition (HepG2) of the same molecule?
**A.** The Inhibition was 65%.

**Q.** For `NC(=O)c1cccc(C(=O)Nc2ccc(-c3cccc(-c4nc5cc(C(F)(F)F)ccc5[nH]4)c3)cc2)c1`, which Inhibition (Plasmodium falciparum [1]) is on record?
**A.** Its Inhibition is 100%.

**Q.** What about the Inhibition (Plasmodium falciparum [2]) of the same molecule?
**A.** Its Inhibition is 86%.

**Q.** And the Inhibition (HepG2)?
**A.** Its Inhibition is 74%.

**Q.** `CC1(C(=O)Nc2ccc([N+](=O)[O-])cc2O)CC2c3ccccc3C1c1ccccc12` (stereo not drawn) was tested. Which Inhibition (Plasmodium falciparum [1]) did it give?
**A.** The Inhibition was 98%.

**Q.** And the Inhibition (Plasmodium falciparum [2])?
**A.** Its Inhibition is 16%.

**Q.** And the Inhibition (HepG2)?
**A.** Its Inhibition is 37%.

**Q.** `COc1ccc(CNC(=O)c2cnc3c(O)cccc3c2Nc2cccc(NC(=O)c3ccc(Cl)c([N+](=O)[O-])c3)c2)cc1.O=C(O)C(F)(F)F` was tested. Which Inhibition (Plasmodium falciparum [1]) did it give?
**A.** The Inhibition was 86%.

**Q.** And the Inhibition (Plasmodium falciparum [2])?
**A.** Its Inhibition is 21%.

**Q.** And the Inhibition (HepG2)?
**A.** The Inhibition was 48%.

**Q.** Which Inhibition (Plasmodium falciparum [1]) does the source give for `Fc1ccc(C=NN=c2cc[nH]c3ccc(C(F)(F)F)cc23)cc1` here?
**A.** Its Inhibition is 90%.

**Q.** And the Inhibition (Plasmodium falciparum [2])?
**A.** Its Inhibition is 6%.

**Q.** What about the Inhibition (HepG2) of the same molecule?
**A.** The Inhibition was 22%.

**Q.** Which results are given for `CCOc1ccc(CCC(=O)O)cc1OCC`?
**A.** Inhibition (Plasmodium falciparum [1]): 94%; Inhibition (Plasmodium falciparum [2]): 0%; Inhibition (HepG2): 60%

**Q.** What does the source list for `COc1ccc(C(=O)Nc2cc(Br)c3c(c2)CNCC3)cc1C(F)(F)F.Cl`?
**A.** Inhibition (Plasmodium falciparum [1]): 90%; Inhibition (Plasmodium falciparum [2]): 4%; Inhibition (HepG2): 13%

**Q.** What does the source list for `CCCCNc1c(C(=O)OCC)c(C)nc2c1[nH]c1ccccc12`?
**A.** Inhibition (Plasmodium falciparum [1]): 100%; Inhibition (Plasmodium falciparum [2]): 58%; Inhibition (HepG2): 0%

**Q.** With `COc1ccc(-c2ccc(NC(=O)c3cccc(Cl)c3)cc2)cc1CN1CCN(C)CC1.O=C(O)C(F)(F)F` as the molecule, how does the Inhibition (Plasmodium falciparum [1]) read?
**A.** Its Inhibition is 90%.

**Q.** And the Inhibition (Plasmodium falciparum [2])?
**A.** The Inhibition was 33%.

**Q.** What about the Inhibition (HepG2) of the same molecule?
**A.** The Inhibition was 42%.

**Q.** Which results are given for `COc1ccc(Cn2c(=O)[nH]c3cc(C(=O)NC4CCN(Cc5ccccc5)CC4)ccc3c2=O)cc1`?
**A.** Inhibition (Plasmodium falciparum [1]): 97%; Inhibition (Plasmodium falciparum [2]): 45%; Inhibition (HepG2): 10%

**Q.** Which Inhibition (Plasmodium falciparum [1]) does the source give for `O=C(Nc1ccc(CN2CCCCC2)cc1)c1ccc(COc2ccc([N+](=O)[O-])cc2)o1` here?
**A.** The Inhibition was 86%.

**Q.** What about the Inhibition (Plasmodium falciparum [2]) of the same molecule?
**A.** The Inhibition was 0%.

**Q.** What about the Inhibition (HepG2) of the same molecule?
**A.** Its Inhibition is 12%.

**Q.** What does the source list for `CCCCCc1cc(OCCN(C)C)cc2c1C(=O)CC(C)(C)O2.Cl`?
**A.** Inhibition (Plasmodium falciparum [1]): 98%; Inhibition (Plasmodium falciparum [2]): 0%; Inhibition (HepG2): 5%

**Q.** What does the source list for `O=C(N[C@@H](CC1CCCCC1)C(=O)NCCc1ccc(Cl)c(Cl)c1)c1ccc(O)c(-c2ccc(Cl)c(Cl)c2)c1`?
**A.** Inhibition (Plasmodium falciparum [1]): 100%; Inhibition (Plasmodium falciparum [2]): 99%; Inhibition (HepG2): 0%

**Q.** What does the source list for `COc1ccc(-c2cn3c(C(=O)Nc4ccccc4Cl)c(-c4ccccc4)c4c3n2CCCC4)cc1`?
**A.** Inhibition (Plasmodium falciparum [1]): 100%; Inhibition (Plasmodium falciparum [2]): 1%; Inhibition (HepG2): 7%

**Q.** What does the source list for `CC1(C)NC(N)=NC(=N)N1OCc1cccc(Cl)c1Cl.Cl`?
**A.** Inhibition (Plasmodium falciparum [1]): 92%; Inhibition (Plasmodium falciparum [2]): 75%; Inhibition (HepG2): 68%

**Q.** With `Cc1cccc2nc(-c3cccc(-c4ccc(CNCc5ccc(S(C)(=O)=O)cc5)cc4)c3)[nH]c12.O=C(O)C(F)(F)F` as the molecule, how does the Inhibition (Plasmodium falciparum [1]) read?
**A.** Its Inhibition is 100%.

**Q.** And the Inhibition (Plasmodium falciparum [2])?
**A.** The Inhibition was 98%.

**Q.** And the Inhibition (HepG2)?
**A.** Its Inhibition is 8%.

**Q.** How did the Inhibition (Plasmodium falciparum [1]) turn out when `NCc1cccc(-c2cccc(CNC3CCN(Cc4ccccc4)CC3)c2)c1.O=C(O)C(F)(F)F` was run?
**A.** Its Inhibition is 100%.

**Q.** And the Inhibition (Plasmodium falciparum [2])?
**A.** The Inhibition was 45%.

**Q.** What about the Inhibition (HepG2) of the same molecule?
**A.** Its Inhibition is 9%.

**Q.** What does the source list for `Cl.Oc1ccc(CCNc2nc(NCCCOc3ccccc3-c3ccc(C(F)(F)F)cc3)nc(N3CCNCC3)n2)cc1`?
**A.** Inhibition (Plasmodium falciparum [1]): 100%; Inhibition (Plasmodium falciparum [2]): 49%; Inhibition (HepG2): 64%

**Q.** Which results are given for `COc1ccc(N2CCN(CCCCNC(=O)c3ccc(/C=C/c4ccc(Cl)c(Cl)c4)cc3)CC2)c(OC)c1`?
**A.** Inhibition (Plasmodium falciparum [1]): 100%; Inhibition (Plasmodium falciparum [2]): 51%; Inhibition (HepG2): 51%
